# Several values for one entry are separate records, joined by “and”; a condition that tells them apart may be missing. Equal values may be shown once. Inconclusive results are not listed. Entries that show only a call come without a potency. The source holds several records for some structures; these can differ, active in one and inactive in another. Activity calls are given as the source filed them. Unless noted, the call rests on the fitted dose curve; in most records, active means well fitted curve in the direction sought with a large enough effect in the repeat runs; inconclusive means weak or mixed curves; inactive means no such curve, though single readings can be large; an effect the other way counts as inactive or inconclusive.
# Legend:
# [1] = qHTS assay to identify small molecule agonists of the hypoxia (HIF-1) signaling pathway - cell viability counter screen (AID 1224844; calls by dose curve; further: nearly all actives have a fitted effect of over 50% in size)
# Outline: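 HRE-bla ME-180 cells, 2,000/well in 0.5% dialyzed FBS medium, treated 17 h at 37C with compounds. Viability read in the same wells as the bla reporter, by CellTiter-Glo luminescence after 30 min at room temperature.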
# [2] = qHTS assay to identify small molecule agonists of H2AX (AID 1224845; active means well fitted activation curve with a large enough effect in the signal ratio in the repeat runs, not every such curve was filed as active; the % refers to the signal ratio; further: potency means the concentration at half of the fitted maximal effect)
# Outline: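 Wild-type CHO-K1 cells plated overnight, then exposed 3 hr at 37C to compounds at 15 concentrations (0.76% DMSO). Lysed, then HTRF anti-pH2AX(S139)-cryptate/anti-H2AX-d2 detection after 24 hr at room temperature; emissions 665 and 620 nm.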
# [3] = qHTS assay to identify small molecule agonists of H2AX - cell viability counter screen (AID 1224847; calls by dose curve; further: nearly all actives have a fitted effect of over 30% in size; further: potency means the concentration at half of the fitted maximal effect)
# Outline: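 Read-out: CellTiter-Glo luminescence, 30 min RT. Cells: wild-type CHO-K1, 1000/well, 10% FBS, plated overnight at 37C. Treatment: 15 concentrations, 3 hr, 37C, 0.76% DMSO.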
# [4] = qHTS RealTime-Glo MT Cell Viability Assay in HepG2 cells - 24 hour (AID 1224867); further: nearly all actives have a fitted effect of over 50% in size
# Outline: (§1)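 Tox21 10K library screened in qHTS format on HepG2 cells carrying RealTime-Glo reagents. Compounds were added after a 5 h preincubation, and the luminescent signal from continuous culture was measured repeatedly during 40 h treatment.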
# [5] = A CellTox Green Cytotoxicity Assay to monitor cytotoxicity in HEK293 cells - 0 hour (AID 1224869); further: nearly all actives have a fitted effect of over 50% in size
# Outline: (§2)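 HEK293 cells, 600/well, were preincubated 5 hours and then exposed to compounds at 37 C for up to 40 hours. A cell-impermeant cyanine dye staining dead-cell DNA was read by fluorescence at 0, 8, 16, 24, 32 and 40 h time points.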
# [6] = A CellTox Green Cytotoxicity Assay to monitor cytotoxicity in HEK293 cells - 40 hour (AID 1224871); further: nearly all actives have a fitted effect of over 45% in size
# Outline: as §2
# [7] = qHTS RealTime-Glo MT Cell Viability Assay in HEK293 cells - 16 hour (AID 1224872); further: nearly all actives have a fitted effect of over 50% in size; further: potency means the concentration at half of the fitted maximal effect
# Outline: (§3)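 Luminescence generated by NanoLuc from substrate produced by living HEK293 cells served as the viability signal. Each value reflects the reading at its stated time point during continuous 40 h compound exposure at 37 C.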
# [8] = qHTS RealTime-Glo MT Cell Viability Assay in HepG2 cells - 8 hour (AID 1224873); further: nearly all actives have a fitted effect of over 55% in size
# Outline: (§4)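 HepG2 cells mixed with RealTime-Glo MT reagents (NanoLuc plus cell-permeant prosubstrate) were seeded at 600 cells/well, incubated 5 h at 37 C/5% CO2, then pinned with compounds in DMSO; nonlytic luminescence tracked viability during 40 h treatment.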
# [9] = qHTS RealTime-Glo MT Cell Viability Assay in HEK293 cells - 40 hour (AID 1224874); conditions: RealTime-Glo luminescence; max response: stronger effect = lower value; further: nearly all actives have a fitted effect of over 50% in size; further: potency means the concentration at half of the fitted maximal effect
# Outline: (§5)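 600 cells/well were plated with the nonlytic NanoLuc/prosubstrate reagent, pre-incubated 5 h, then given 23 nL of compound in DMSO. Incubation at 37 C for 40 h, with luminescence from viable-cell-reduced substrate read repeatedly from 0 h.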
# [10] = A CellTox Green Cytotoxicity Assay to monitor cytotoxicity in HepG2 cells - 16 hour (AID 1224876); further: nearly all actives have a fitted effect of over 45% in size
# Outline: (§6)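 HepG2 cells, 600/well, preincubated 5 h with CellTox Green dye, then exposed to Tox21 compounds in DMSO at 37 C for up to 40 h. Dead-cell DNA fluorescence read at the indicated time point.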
# [11] = qHTS RealTime-Glo MT Cell Viability Assay in HepG2 cells - 32 hour (AID 1224877); further: nearly all actives have a fitted effect of over 55% in size
# Outline: as §1
# [12] = A CellTox Green Cytotoxicity Assay to monitor cytotoxicity in HepG2 cells - 40 hour (AID 1224879); further: nearly all actives have a fitted effect of over 40% in size; further: potency means the concentration at half of the fitted maximal effect
# Outline: as §6
# [13] = qHTS RealTime-Glo MT Cell Viability Assay in HEK293 cells - 0 hour (AID 1224880); further: top concentration of the series differs between compounds; nearly all actives have a fitted effect of over 45% in size
# Outline: as §5
# [14] = qHTS assay to identify small molecule antagonists of the estrogen related receptor (ERR) signaling pathway from Tox21 library (AID 1224848); further: nearly all actives have a fitted effect of over 50% in size; further: potency means the concentration at half of the fitted maximal effect
# Outline: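 Screening used an ERR reporter line supplied by NTP, exposed for 18 h at 37 C to library compounds delivered in DMSO. Signal was luciferase luminescence developed with ONE-Glo at room temperature for 30 min.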
# [15] = qHTS assay to identify small molecule agonists of the estrogen related receptor (ERR) signaling pathway from Tox21 library (AID 1224849; calls by dose curve; further: nearly all actives have a fitted effect of over 15% in size); conditions: ERR reporter cell line, ONE-Glo luciferase, 18 h
# Outline: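 ERR reporter cells (NTP line) pre-incubated 6 hours at 37 C, then exposed to compounds for 18 hours at 37 C. ONE-Glo luciferase luminescence was read after 30 minutes at room temperature.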
# [16] = qHTS RealTime-Glo MT Cell Viability Assay in HepG2 cells - 40 hour (AID 1224870); further: nearly all actives have a fitted effect of over 50% in size
# Outline: as §4
# [17] = A CellTox Green Cytotoxicity Assay to monitor cytotoxicity in HepG2 cells - 24 hour (AID 1224878); further: nearly all actives have a fitted effect of over 45% in size
# Outline: as §6
# [18] = qHTS RealTime-Glo MT Cell Viability Assay in HEK293 cells - 32 hour (AID 1224868)
# Outline: as §3
# [19] = A CellTox Green Cytotoxicity Assay to monitor cytotoxicity in HEK293 cells - 24 hour (AID 1224875); further: nearly all actives have a fitted effect of over 45% in size
# Outline: as §2
# [20] = qHTS assay to identify small molecule agonists of the hypoxia (HIF-1) signaling pathway (AID 1224846; active means well fitted activation curve with a large enough effect in the signal ratio in the repeat runs, not every such curve was filed as active; the % refers to the signal ratio)
# Outline: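 HRE-bla ME-180 beta-lactamase reporter cells in medium with 0.5% dialyzed FBS, pre-incubated 5 h then exposed to compounds 17 h at 37C, 5% CO2; reporter induction read with CCF4-AM FRET substrate.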
compound,measurement,setting,value
F[B-](F)(F)F,Potency,[1],inactive
same,Potency,[2],inactive and 115 µM (active)
same,Potency,[3],inactive
same,Potency,[4],inactive
same,Potency,[5],inactive
same,Potency,[6],inactive
same,Potency,[7],inactive
same,Potency,[8],inactive
same,max response,[9],7.4% (inactive) and 8.65% (inactive) and 0.515% (inactive)
same,Potency,[10],inactive
same,Potency,[11],inactive
same,Potency,[12],inactive and 39.5 µM (active)
same,Potency,[13],inactive
Cc1cccc(C)c1,Potency,[1],inactive
same,Potency,[2],inactive
same,Potency,[3],inactive
same,Potency,[14],inactive
same,"activity change, positive = activation",[15]; at 92.4 µM (top of the series),-11.8% (inactive) and 5.13% (inactive)
same,Potency,[4],inactive
same,Potency,[5],inactive
same,Potency,[16],inactive
same,Potency,[6],inactive
same,Potency,[8],inactive
same,max response,[9],-11.1% (inactive) and -3.52% (inactive) and 0.116% (inactive)
same,Potency,[11],inactive
same,Potency,[17],inactive
same,Potency,[12],inactive
same,Potency,[13],inactive
O=C1c2c(O)cccc2Cc2cccc(O)c21,Potency,[1],inactive
same,Potency,[2],inactive
same,Potency,[3],inactive
same,Potency,[4],inactive
same,Potency,[18],inactive
same,Potency,[5],inactive
same,Potency,[6],inactive
same,Potency,[7],inactive
same,Potency,[8],inactive
same,max response,[9],-2.74% (inactive) and 0.603% (inactive) and 0.249% (inactive)
same,Potency,[10],inactive
same,Potency,[11],inactive
same,Potency,[17],inactive
same,Potency,[12],inactive
same,Potency,[13],inactive
OC[C@H]1O[C@H](O[C@]2(CCl)O[C@H](CCl)[C@@H](O)[C@@H]2O)[C@H](O)[C@@H](O)[C@H]1Cl,Potency,[1],inactive
same,Potency,[2],inactive
same,Potency,[3],inactive
same,Potency,[18],inactive
same,Potency,[5],inactive
same,Potency,[6],inactive
same,Potency,[8],inactive
same,max response,[9],-6.96% (inactive) and 4.96% (inactive) and 1.17% (inactive)
same,Potency,[19],inactive
same,Potency,[10],inactive
same,Potency,[11],inactive
same,Potency,[17],inactive
same,Potency,[12],inactive
same,Potency,[13],inactive
O=C1NS(=O)(=O)c2ccccc21,Potency,[1],inactive
same,Potency,[2],inactive
same,Potency,[3],inactive
same,Potency,[18],inactive
same,Potency,[5],inactive
same,Potency,[6],inactive
same,Potency,[7],inactive
same,Potency,[8],inactive
same,max response,[9],5.75% (inactive) [middle of 5 runs]
same,Potency,[11],inactive
same,Potency,[12],inactive
same,Potency,[13],inactive
CCCC[P+](CCCC)(CCCC)CCCC,Potency,[1],inactive
same,Potency,[2],inactive
same,Potency,[3],inactive
same,Potency,[5],inactive
same,Potency,[16],inactive
same,Potency,[6],inactive
same,Potency,[8],inactive
same,Potency,[9],21.8 µM (active) and 17.7 µM (active) and 4.36 µM (active)
same,Potency,[19],inactive
same,Potency,[11],inactive
same,Potency,[17],inactive
same,Potency,[12],inactive
same,Potency,[13],inactive
CC(C)C(=O)Nc1ccc([N+](=O)[O-])c(C(F)(F)F)c1,Potency,[1],inactive
same,Potency,[2],inactive
same,Potency,[3],104 µM (active) and inactive
same,Potency,[14],25 µM (active) and 27.3 µM (active) and 13.3 µM (active)
same,"activity change, positive = activation",[15]; at 42.5 µM (top of the series),-30.7% (inactive)
same,"activity change, positive = activation",[15]; at 92.4 µM (top of the series),-65.7% (inactive) and -58.2% (inactive)
same,Potency,[4],inactive
same,Potency,[5],inactive
same,Potency,[6],inactive
same,Potency,[7],20 µM (active) and 19.5 µM (active) and 10.7 µM (active)
same,Potency,[8],inactive
same,Potency,[9],11.3 µM (active) and 21.9 µM (active) and 9.52 µM (active)
same,Potency,[11],inactive
same,Potency,[12],inactive
same,Potency,[13],inactive
NS(=O)(=O)O,Potency,[1],inactive
same,Potency,[2],inactive
same,Potency,[3],inactive
same,Potency,[18],inactive
same,Potency,[5],inactive
same,Potency,[16],inactive
same,Potency,[6],inactive
same,Potency,[7],inactive
same,Potency,[8],inactive
same,max response,[9],0.202% (inactive) [middle of 4 runs]
same,Potency,[10],inactive
same,Potency,[11],inactive
same,Potency,[12],inactive
same,Potency,[13],inactive
Cc1ccc(S(=O)(=O)O)cc1,Potency,[1],inactive
same,Potency,[2],inactive
same,Potency,[3],inactive
same,Potency,[4],inactive
same,Potency,[5],inactive
same,Potency,[6],inactive
same,Potency,[7],inactive
same,Potency,[8],inactive
same,max response,[9],2.66% (inactive) and 6.16% (inactive) and 6.13% (inactive)
same,Potency,[10],inactive
same,Potency,[11],inactive
same,Potency,[17],inactive
same,Potency,[12],inactive
same,Potency,[13],inactive
Nc1c2c(nc3ccccc13)CCCC2,Potency,[1],inactive
same,Potency,[2],inactive
same,Potency,[3],inactive
same,Potency,[14],61.1 µM (active) and 54.5 µM (active) and inactive
same,"activity change, positive = activation",[15]; at 42.5 µM (top of the series),-6.1% (inactive)
same,"activity change, positive = activation",[15]; at 92.4 µM (top of the series),-44% (inactive) and -30.5% (inactive)
same,Potency,[4],inactive
same,Potency,[18],inactive
same,Potency,[5],inactive
same,Potency,[16],inactive
same,Potency,[6],inactive
same,Potency,[7],inactive
same,Potency,[8],inactive
same,max response,[9],-28% (inactive) and -11.6% (inactive) and 18.3% (inactive)
same,Potency,[10],inactive
same,Potency,[11],inactive
same,Potency,[12],inactive
same,Potency,[13],inactive
CC(=O)CCC(=O)O,Potency,[1],inactive
same,Potency,[2],inactive
same,outcome,[20],inactive
same,Potency,[3],inactive
same,Potency,[5],inactive
same,Potency,[6],inactive
same,Potency,[8],inactive
same,max response,[9],-1.85% (inactive) and 3.92% (inactive) and 7.17% (inactive)
same,Potency,[19],inactive
same,Potency,[10],inactive
same,Potency,[11],inactive
same,Potency,[12],inactive
same,Potency,[13],inactive
